Assay outcomes: PubChem, National Center for Advancing Translational Sciences (NCATS)
DT40 TDP1 CPT: DT40-hTDP1 cell growth loss with CPT; Potency, µM (series often up to 46.2 µM), usual class: inhibitors; 420,000 tested, 12% active; chicken DT40 Tdp1-/-;hTDP1 cells + 20 nM CPT, ATP luminescence, 48 h; also: nearly all actives have a fitted effect of over 55% in size
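Chicken DT40 Tdp1-/- cells complemented with human TDP1, 400 cells/well, exposed to compounds plus 20 nM camptothecin for at least 48 h at 37 C; viability read as ATP content by CellTiter-Glo luminescence.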
DT40 TDP1 no CPT: qHTS for Inhibitors of human tyrosyl-DNA phosphodiesterase 1 (TDP1): qHTS in cells in absence of CPT | DT40 Tdp1-/- hTDP1 cells, no CPT, ATP luminescence, 48 h | Potency, µM (series often up to 46.2 µM), usual class: inhibitors | 420,000 tested, 15% active; also: nearly all actives have a fitted effect of over 55% in size
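Stably hTDP1-transfected Tdp1-null chicken DT40 cells were treated with library compounds minus camptothecin and grown for at least 48 hr at 37 °C, after which cellular ATP was quantified by luminescence.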
HT1080 IDH1KD tx: toxicity to HT-1080 IDH1 knockdown cells (counter line). HT-1080 IDH1 knockdown viability, ATP luminescence, 48 h. Potency, µM (doses to about 46.1 µM), most hits filed as cytotoxic. 360,000 tested, 2% active
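% activity derives from luminescence (CellTiter-Glo), normalised to DMSO and no-cell wells. HT-1080-IDH1KD cells, 750/well, had 48 h compound exposure at 37 °C.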
HT1080NT lethal: kills 2HG-producing HT-1080-NT fibrosarcoma cells; HT-1080-NT fibrosarcoma viability, CellTiter-Glo ATP luminescence, 48 h; 360,000 tested, 1.6% active; Potency, µM (top dose mostly 46.1 µM), actives largely listed as cytotoxic;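 also: NT is the 2HG producing partner of a matched IDH1 knockdown line; nearly all actives have a fitted effect of over 55% in size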
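750 cells/well, RPMI + 5% FBS; 2 h settle, compound pin-transfer, 48 h at 37 degrees C. CellTiter-Glo 10 min RT, luminescence. Normalized to DMSO and media-only wells.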
IL-1B inflam inh: blocks inflammasome-driven IL-1 beta release; THP-1 LPS/ATP IL-1B secretion, AlphaLISA, 16 h; stronger effect = lower value; activity change, % at 57.5 µM; 360,000 tested, 4.7% active; in the data active = activity change below about -50%; inconclusive = mostly about -30% to -49%
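Secreted IL-1B measured by AlphaLISA bead assay after 16 h compound exposure of THP-1 cells; compounds (final up to 57.5 uM) added 1 h before LPS (250 ng/mL) and ATP (1.25 mM) stimulation; lower signal means less secretion.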
Of the large screens only hits and unclear results are named; the others gave an inactive call; ! = a repeat was not active. Compounds with a hit are over-represented: about 19% of the library has one in this group of screens. Unless noted, calls follow the shape of the dose curve; as a rule, active = well fitted curve in the direction sought with a large enough effect; inconclusive = small, poorly fitted or top-dose-only effect, or another doubt; inactive = no such curve, though single readings can be large; an effect the other way counts as inactive or inconclusive.

CS(=O)(=O)N1CCN(c2ccc([N+](=O)[O-])c(NCc3cccnc3)c2)CC1	DT40 TDP1 no CPT inconclusive
COC(=O)N1CCC[C@@]2(CCN(Cc3nccs3)C2)C1	none (no result: HT1080 IDH1KD tx, HT1080NT lethal, IL-1B inflam inh)
Cc1ccc(C(=O)N(CCCN(C)C)c2nc3ccc(Cl)cc3s2)cc1C	DT40 TDP1 CPT inconclusive, DT40 TDP1 no CPT inconclusive, HT1080 IDH1KD tx 23µM, HT1080NT lethal 23µM, IL-1B inflam inh -107
CC(=O)OC(=C(OC(C)=O)c1ccccc1)c1ccccc1	none
COc1cccc(OC)c1C(=O)Nc1cccc(NC(=O)c2cccs2)c1	none
O=C(NCc1ccco1)C1(S(=O)(=O)c2ccccc2)CC=CC1	DT40 TDP1 CPT inconclusive
COc1ccc(OC)c(C2=NS(=O)(=O)N(C)C(C(=O)Nc3ccc(F)cc3F)=C2)c1	DT40 TDP1 CPT 16µM, DT40 TDP1 no CPT 7.3µM
CCOC(=O)c1c(Nc2ccccc2)sc(/C=C2\C=Nc3ccccc32)c1O	DT40 TDP1 CPT 21µM, DT40 TDP1 no CPT inconclusive, HT1080 IDH1KD tx inconclusive, HT1080NT lethal inconclusive
Cc1noc(C)c1CN1C(=O)NC2(CCc3ccccc3C2)C1=O (stereo unspecified)	none
O=C(NCc1ccncc1)C1CCN(S(=O)(=O)c2cc(Cl)ccc2Cl)CC1	none
COC(=O)N/N=C/c1ccc(-c2cccc(Cl)c2)o1	DT40 TDP1 no CPT inconclusive
O=C(c1ccc(COc2ccccc2Br)o1)N1N=C(C(F)F)CC1(O)C(F)F (stereo unspecified)	DT40 TDP1 CPT 18.4µM, DT40 TDP1 no CPT 25.9µM
CC(C)(C)c1ccc(NC(=O)COc2ccc(-n3ccnc3)cc2)cc1	DT40 TDP1 CPT 15µM, DT40 TDP1 no CPT 16µM, HT1080 IDH1KD tx inconclusive
CCOC(=O)/C(C#N)=C/c1ccc(OCC(=O)Nc2ccc(OC)cc2)c(OC)c1	none
O=C(NCCCN1CCOCC1)c1ccc2c(c1)N(Cc1ccccc1)C(=O)c1ccccc1S2=O (stereo unspecified)	DT40 TDP1 CPT inconclusive
CCn1c2ccccc2c2nn(C)c(=N)nc21	DT40 TDP1 CPT 14.6µM, DT40 TDP1 no CPT 18.4µM
CCOc1ccc(NC(=O)CN(C)C(=O)Cn2cnc3c2c(=O)n(C)c(=O)n3C)cc1OCC	none
C/C(=N\OC(=O)c1ccc(Cl)cc1)c1nccs1	none
CC(C)(C)C(=O)N(Cc1ccc(Cl)cc1)c1cnccn1	DT40 TDP1 CPT inconclusive, DT40 TDP1 no CPT 12µM
COc1ccc2ccccc2c1CN1CCc2nnc(C(NS(C)(=O)=O)C(C)C)n2CC1 (stereo unspecified)	DT40 TDP1 CPT inconclusive (no result: HT1080 IDH1KD tx, HT1080NT lethal, IL-1B inflam inh)
CCN(C(=O)COC(=O)c1ccc2c(=O)n3c(nc2c1)CCC3)C1CCS(=O)(=O)C1 (stereo unspecified)	none
C(=Nc1ccc(/C=C/c2ccnc3ccccc23)cc1)c1ccco1	DT40 TDP1 CPT 16µM, DT40 TDP1 no CPT 13µM (no result: HT1080 IDH1KD tx, HT1080NT lethal, IL-1B inflam inh)
COc1ccc(Cl)cc1C(=O)NCCS(=O)(=O)N1CCN(c2ccccc2OC)CC1	DT40 TDP1 CPT inconclusive, DT40 TDP1 no CPT 18.4µM (no result: HT1080 IDH1KD tx, HT1080NT lethal, IL-1B inflam inh)
CCC(=O)N(C1=C(NC)C(=O)c2ccccc2C1=O)C(C)C	DT40 TDP1 CPT 2.1µM, DT40 TDP1 no CPT 1.6µM, HT1080 IDH1KD tx 9.2µM, HT1080NT lethal 4.6µM
C=C1CC2C=C(NC(C)=O)CC(C1)C2 (stereo unspecified)	DT40 TDP1 CPT inconclusive
COc1nnc(-c2ccc(C)c(S(N)(=O)=O)c2)c2ccccc12	none
COc1cc(CN2CCCC(n3cc(C(=O)N4CCCCC4)nn3)C2)cc(OC)c1 (stereo unspecified)	DT40 TDP1 CPT inconclusive, DT40 TDP1 no CPT 23µM (no result: HT1080 IDH1KD tx, HT1080NT lethal, IL-1B inflam inh)
COC(=O)[C@@]12C[C@@H](CC(=O)NCc3cccc4ccccc34)C(=O)N(Cc3cccc4ccccc34)C1=CCC(C)(C)C2	DT40 TDP1 CPT 18µM, DT40 TDP1 no CPT inconclusive
CCCCCCNC(=O)CC(c1ccccc1)c1cc(Br)ccc1O (stereo unspecified)	DT40 TDP1 CPT inconclusive, DT40 TDP1 no CPT 26µM, HT1080 IDH1KD tx inconclusive, HT1080NT lethal inconclusive, IL-1B inflam inh inconclusive
CN1C(=O)C(N=Nc2ccc([N+](=O)[O-])cc2)SC1=S (stereo unspecified)	DT40 TDP1 CPT 7.31µM, DT40 TDP1 no CPT 6.51µM, HT1080 IDH1KD tx inconclusive, HT1080NT lethal inconclusive, IL-1B inflam inh -89.3
O=C(N[C@H](CO)[C@H](O)c1ccc([N+](=O)[O-])cc1)C(Cl)Cl	DT40 TDP1 CPT 7.5µM!, DT40 TDP1 no CPT 11µM
